According to the supplement of paper PMC3334620:
The full ranking holds about 33,000 sequences; the median of “E-score (-0.5 to 0.5)” is about -0.053, and the highest 2% start at about 0.37. The entries come from a sample that favours the highest values as a whole.

Biological target: Hap1 (UniProt P0CE41)
Assay: PBM E-score (8-mer binding enrichment) (E-score (-0.5 to 0.5)); higher = stronger / more preferred TF binding
Conditions: protein concentration: 200 nM; construct: GST-DNA-binding domain
Procedure: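 Universal 'all 10-mer' protein binding microarrays (Agilent AMADID 015681) probed with GST-tagged S. cerevisiae TFs (full-length or DBD) made by in vitro transcription/translation (PURExpress), about 100-200 nM. Bound TF was detected with fluorescent anti-GST. Each ungapped 8-mer (which stands for itself and its reverse complement) is scored by the PBM enrichment score (E-score), a modified Wilcoxon-Mann-Whitney statistic from -0.5 to +0.5, computed with the Universal PBM Analysis Suite. Scale: above 0.35 generally sequence-specific binding.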

Chain of UniProt P0CE41 (P0CE41 whole entry): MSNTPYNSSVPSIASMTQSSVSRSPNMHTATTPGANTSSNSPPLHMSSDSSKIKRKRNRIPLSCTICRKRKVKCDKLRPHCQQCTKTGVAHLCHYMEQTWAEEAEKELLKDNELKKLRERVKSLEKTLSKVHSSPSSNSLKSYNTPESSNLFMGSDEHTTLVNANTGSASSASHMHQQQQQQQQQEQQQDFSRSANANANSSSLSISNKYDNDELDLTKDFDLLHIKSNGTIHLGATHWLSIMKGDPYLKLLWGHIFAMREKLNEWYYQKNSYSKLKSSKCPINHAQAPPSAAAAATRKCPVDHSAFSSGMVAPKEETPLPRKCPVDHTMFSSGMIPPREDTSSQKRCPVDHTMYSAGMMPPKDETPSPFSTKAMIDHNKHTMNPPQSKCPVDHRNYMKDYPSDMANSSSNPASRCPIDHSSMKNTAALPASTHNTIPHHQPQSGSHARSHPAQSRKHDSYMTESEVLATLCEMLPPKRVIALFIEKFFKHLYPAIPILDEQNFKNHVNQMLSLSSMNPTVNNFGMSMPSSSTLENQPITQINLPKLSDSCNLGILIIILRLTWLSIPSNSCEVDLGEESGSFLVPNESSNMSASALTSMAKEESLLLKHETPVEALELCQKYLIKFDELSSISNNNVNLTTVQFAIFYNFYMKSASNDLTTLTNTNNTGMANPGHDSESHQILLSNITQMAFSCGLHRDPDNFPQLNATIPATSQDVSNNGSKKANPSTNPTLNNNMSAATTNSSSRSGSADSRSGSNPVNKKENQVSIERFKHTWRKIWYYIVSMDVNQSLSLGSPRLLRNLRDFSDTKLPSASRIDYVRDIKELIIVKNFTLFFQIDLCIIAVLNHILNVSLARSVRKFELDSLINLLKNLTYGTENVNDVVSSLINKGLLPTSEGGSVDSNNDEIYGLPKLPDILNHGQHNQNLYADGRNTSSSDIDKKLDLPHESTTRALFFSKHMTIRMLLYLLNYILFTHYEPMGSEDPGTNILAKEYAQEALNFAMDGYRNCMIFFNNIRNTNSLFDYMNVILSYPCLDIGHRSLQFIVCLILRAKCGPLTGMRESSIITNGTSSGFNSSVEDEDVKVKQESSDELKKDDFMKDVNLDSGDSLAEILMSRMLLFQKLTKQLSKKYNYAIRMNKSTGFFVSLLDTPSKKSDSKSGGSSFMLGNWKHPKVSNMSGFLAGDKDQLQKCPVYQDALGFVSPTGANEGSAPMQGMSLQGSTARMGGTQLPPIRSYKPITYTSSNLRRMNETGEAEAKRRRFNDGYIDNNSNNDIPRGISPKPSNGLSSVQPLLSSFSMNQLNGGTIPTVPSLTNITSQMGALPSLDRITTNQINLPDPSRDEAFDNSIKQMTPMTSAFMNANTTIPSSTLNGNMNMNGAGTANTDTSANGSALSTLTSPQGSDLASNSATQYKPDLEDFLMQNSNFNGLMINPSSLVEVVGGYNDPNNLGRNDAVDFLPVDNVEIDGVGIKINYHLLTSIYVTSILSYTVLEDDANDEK

Row | Sequence | PBM E-score
1 | AGGCAAAG | -0.246
2 | GCGGTATA | 0.0943
3 | ACGAAAAC | 0.124
4 | GGGTCCCA | -0.0688
5 | GTGCGGAA | 0.159
6 | CCGGCCGG | 0.456
7 | GGAGTTAC | 0.393
8 | CCCAGCCC | -0.174
9 | GCGGAGGA | 0.17
10 | CGCCGAAA | 0.359
11 | ACTCCGAT | 0.406
12 | CCAAGGAA | -0.0481
13 | ACAGGGCC | 0.115
14 | GCCGGAGC | 0.344
15 | AGCACTAT | -0.257
16 | AGCGTACT | -0.0657
17 | CCCGGAGG | 0.285
18 | TGCCGGAA | 0.365
19 | AAACGCCA | 0.0524
20 | ATATGGAC | -0.0394
21 | ACACGCAG | -0.093
22 | CATAAGAC | 0.0262
23 | AAGTCGAG | -0.359
24 | ACCCGGTA | 0.376
25 | GCGTTGAC | -0.207

Row | Sequence | PBM E-score
26 | GCATCGGA | 0.383
27 | CGTTCGGC | 0.291
28 | GAAGTGGC | -0.0295
29 | AGACGCGG | 0.0872
30 | AGCAATAT | -0.105
31 | CGCTACTA | 0.163
32 | CGTCCGAG | 0.401
33 | ACATTGGA | -0.0771
34 | AGGGTTAA | -0.259
35 | CCTCCGAC | 0.28
36 | GTCACCGA | 0.142
37 | CTAAGAGC | -0.0334
38 | ACATGTAG | -0.081
39 | AACGTCCC | -0.179
40 | ACCCTCAG | -0.197
41 | TATTTGGA | -0.215
42 | TCTCCAAA | -0.138
43 | AAGCCGGT | 0.332
44 | CCGGACCA | 0.372
45 | AACGGACG | 0.305
46 | AGTCCGTA | 0.269
47 | CTTCTCCA | -0.301
48 | CTCCGGAA | 0.422
49 | AGGTTCAA | -0.0501
50 | CGATCTGC | 0.156

Row | Sequence | PBM E-score
51 | CCGGCCGC | 0.299
52 | ACTAGTCA | -0.241
53 | CTCCGATA | 0.432
54 | GAAACCGA | 0.274
55 | GCGGAGAC | 0.348
56 | AGAAATAA | 0.0188
57 | CCAAATTC | -0.0397
58 | ATAGCCGA | 0.372
59 | ATCCGCAG | 0.208
60 | ATTCCCGG | 0.395
61 | TAGCACCA | -0.14
62 | AGATCCCG | 0.283
63 | CTCCGGCA | 0.371
64 | CCCTCACG | -0.262
65 | AGGCGGCC | 0.0302
66 | CTTGGTAC | -0.213
67 | ACCCGGGG | 0.306
68 | AAATTGAG | -0.0939
69 | CAACACCG | 0.13
70 | AATCCCGA | 0.409
71 | CGGAGCGA | 0.331
72 | ATTCGGAA | 0.311
73 | TACCGGGA | 0.387
74 | CCGCTGCA | -0.0239
75 | ACCCGCTA | 0.209

Row | Sequence | PBM E-score
76 | ACTCGTCG | -0.172
77 | ATACCCTG | -0.0146
78 | GAGGGCGA | 0.0665
79 | AGTCCGGC | 0.389
80 | CATGGGTC | -0.168
81 | CCTGGAGC | -0.197
82 | AGGCGTAT | -0.311
83 | GGATCGAA | 0.168
84 | ACCGGCGT | 0.282
85 | CGTCTGAC | -0.045
86 | CTCTCCGA | 0.203
87 | AAATCCTT | 0.0613
88 | ACGGACAG | 0.113
89 | CAACTCCC | 0.0886
90 | CGGGGTTA | 0.485
91 | AGTTTGAG | -0.0293
92 | AAGTCCGA | 0.467
93 | GCCCCCGA | 0.2
94 | CTTTCCGA | 0.316
95 | ACCCAACG | -0.0503
96 | TGGCTTAA | -0.0483
97 | AAAACCCC | 0.187
98 | ATTCGCCG | 0.295
99 | ACCGAAGA | 0.207
100 | GCGATAGA | 0.223

Row | Sequence | PBM E-score
101 | ATCGGTCA | 0.318
102 | ACAGCTAC | -0.11
103 | CGGTATTC | 0.304
104 | CTTGTCTC | -0.073
105 | AGAACTCG | 0.0147
106 | AAACTGCC | -0.0803
107 | AGATTATA | -0.0616
108 | AGACCTGA | -0.0959
109 | CCTTGGAG | -0.109
110 | AAGTCCAG | -0.056
111 | CGGCTACG | 0.111
112 | GGTAGAAC | -0.243
113 | CGGACTAA | 0.411
114 | GAATTTAC | 0.0854
115 | ACCGACAG | 0.289
116 | ACGGCCCA | 0.141
117 | AATCGGAC | 0.345
118 | CCTTCGGA | 0.364
119 | CCTATAGA | -0.198
120 | GGGGCGAA | 0.127
121 | CGGAATTA | 0.481
122 | AGCTCGGA | 0.325
123 | ACCGGTAT | 0.424
124 | CAAGTGTC | -0.197
125 | CGGTCTTA | 0.404

Row | Sequence | PBM E-score
126 | CATTCCGA | 0.294
127 | TCCGGGAA | 0.376
128 | GACCGAAC | 0.347
129 | AAACGGAG | 0.258
130 | TATCGGGA | 0.393
131 | ACGGTAGG | -0.0364
132 | CCGGCAAG | 0.269
133 | GAACTGCC | -0.0156
134 | CGCGCCGA | 0.317
135 | AATGGGCG | -0.0792
136 | CGGAGGTA | 0.443
137 | CCGGTTAC | 0.279
138 | CTGTGTCC | -0.0361
139 | CGCCGGTC | 0.295
140 | GCTCGAGC | 0.0114
141 | GGTTCGGA | 0.373
142 | AGCCGGGA | 0.231
143 | CTACGCCC | 0.0263
144 | AATATCGA | 0.0281
145 | GACCCGGA | 0.353
146 | ACCATGAG | -0.129
147 | CCCGGACG | 0.388
148 | GTACCTCA | -0.238
149 | CCGATAAC | 0.447
150 | ACGAACAT | 0.0579

Row | Sequence | PBM E-score
151 | CCCGAGAA | 0.351
152 | GGCATAAA | 0.102
153 | CACTCGGC | 0.374
154 | ATGGACGA | 0.0824
155 | GTTCCGAA | 0.331
156 | ATACCCTA | -0.203
157 | CCTCGGGC | 0.31
158 | CGGACGTA | 0.443
159 | AGCTTTGA | -0.0822
160 | AGTCCGTG | 0.299
161 | GTGGATCA | -0.21
162 | ATTCCCGC | 0.318
163 | AGGAGATA | 0.253
164 | ATACGTGC | 0.0178
165 | CTACCGGA | 0.412
166 | CGACCAGA | 0.0439
167 | CCGTTATA | 0.311
168 | GGGAGCAA | 0.0117
169 | ATCTGCCG | 0.318
170 | ACCCAGTA | -0.253
171 | CTCGGAGA | 0.407
172 | AGAGATGG | -0.0221
